This is a sample that favours compounds with a hit; in the whole collection about 2.8% have one here.
RGS4 inhibitor: human RGS4 inhibition | Transcreener GDP fluorescence polarization, RGS4-accelerated GTP hydrolysis | AID 504845 | P49798 | Potency, µM (series often up to 114 µM), inactives show top-dose activity change, negative = inhibition, hits mostly inhibitors | 390,000 tested, 0.039% active; active = well fitted inhibition curve with a large enough effect; inconclusive = small, poorly fitted or top-dose-only effect; inactive = no such curve, though single readings can be large or run the other way; note: potency is the fitted concentration of half-maximal effect; % is set by controls: 0 for no effect and ±100 for the full control effect; nearly all actives have a fitted effect of over 75% in size
Target sequence (P49798 whole entry, looked up): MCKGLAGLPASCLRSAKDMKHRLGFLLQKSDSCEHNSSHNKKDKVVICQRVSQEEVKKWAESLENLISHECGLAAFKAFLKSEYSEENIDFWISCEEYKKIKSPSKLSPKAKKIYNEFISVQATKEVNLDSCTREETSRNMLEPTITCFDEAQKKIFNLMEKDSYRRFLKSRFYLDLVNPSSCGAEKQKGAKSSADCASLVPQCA
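MLSMR compounds (23 nl, pin-transferred) preincubated 10 min at room temperature with a 500nM (2x) first reagent, then RGS4 at 900nM (2x) plus Transcreener GDP mix added; fluorescence polarization (620/688 nm) read before and after 90 min at 30 °C.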
LDHA block: inhibitors of human lactate dehydrogenase A; purified LDHA, NADH/diaphorase-resazurin fluorescence; stronger effect = lower value; 480,000 tested, 0.15% active; activity change, % (values are at about 110 or 230 µM); P00338; AID 1347041; in the data active = activity change below about -30%; inconclusive = mostly about -25% to -30%;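 note: plate controls were DMSO wells for no effect and wells without enzyme for full effect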
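Human LDH5 at 2 nM final in Tris HCl pH 7.4 with 0.06 mM NADH and 0.2 mM pyruvate, reacted 5 minutes at room temperature. Remaining NADH coupled via diaphorase/resazurin; resorufin fluorescence read at 0 and 20 minutes, normalized to enzyme-free and DMSO wells.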
Akt phos inh: Akt phosphorylation inhibition; Neuro2A IGF-stimulated pAkt S473 HTRF, 20 min; stronger effect = lower value; 360,000 tested, 0.32% active; activity change, % for hits at 50 µM; in the data active = activity change below about -80%; inconclusive = mostly about -51% to -80%; note: % is set by controls: 0 for no effect and ±100 for the full control effect
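Neuro2A cells in DMEM with 0.5% FBS, overnight at 37 deg C, given compound at single 50 µM final, then IGF (6 nM final) for 20 min at 37 deg C. Lysed; phospho-Akt Ser473 by HTRF after 24 h, 665/615 ratio.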
D3 ag: activates the human D3 dopamine receptor | 410,000 tested, 0.58% active | max activation, % | P35462 | D3R DiscoveRx beta-arrestin cells, luminescence, 90 min; in the data active = max activation above about 30%; note: 0% is about no effect
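Agonist-mode cell screen: cells plated at 1500/well and incubated overnight at 37 °C, then exposed to library compounds for 90 min at 37 °C. Detection reagent was added for 30–60 min at room temperature, and luminescence was read.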
DRD3 antagonist: blocks the human D3 dopamine receptor | max response, negative = inhibition, % | P35462 | 360,000 tested, 2.5% active | D3R cells, DiscoveRx beta-arrestin luminescence, antagonist mode; stronger effect = lower value; in the data active = max response below about -50%; inconclusive = no clear call, values can overlap the other calls; note: % is set by controls: 0 for no effect and ±100 for the full control effect
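Cells expressing the human receptor were seeded at 1500 cells/well, incubated overnight at 37 degrees C in 5% CO2, then exposed to library compounds with dopamine controls for 90 minutes at 37 degrees C before luminescent detection.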
PI4K2A block: inhibitors of human PI4K2A. Q9BTU6. purified PI4K2A, ADP-Glo luminescence, 1 h; stronger effect = lower value. activity change, negative = inhibition, % at 76.9 µM. 420,000 tested, 0.13% active; in the data active = activity change below about -50%; inconclusive = mostly about -30% to -49%;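 note: -100% = wells without enzyme as full effect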
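PI4K2A activity was measured by ADP-Glo luminescence: enzyme (4 ug/mL stock) and phosphatidylinositol (1.2 mM stock) in Tris pH 7.5/MgCl2/EGTA/Triton X-100 buffer were reacted with ATP (300 microM stock) for one hour at ambient temperature.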
Numbers without * were called inactive; i = inactive; ? = inconclusive; / = no result shown; ! = a repeat was not active; [ ] = remark or other dose.

SMILES	RGS4 inhibitor	LDHA block	Akt phos inh	D3 ag	DRD3 antagonist	PI4K2A block
Cc1cc(C)n(-c2nc(SCCN(C)C)c3c4c(sc3n2)CCCC4)n1	2%	-3	i	-16	-71*	6
COc1ccccc1N1CCN(Cc2cc3c(cc2O)OCO3)CC1	5%	33	i	-26	-81*	-7
Nc1c(-c2ccc(Cl)cc2)cnn1-c1cccc(C(F)(F)F)c1	12%	-9	-113%*	-10	-18	-4
COc1ccccc1C1CCN(Cc2ccc3ccccc3c2)CC1	-5%	-2	i	-34	-62*	3
CCn1nc(C)c(Br)c1-c1nc(-c2ccc(C)cc2)no1	1%	0	i	35*	39	-1
Cn1c(=O)c2c(-c3ccc(F)cc3)[nH]cc2n(C)c1=O	/	18	/	/	/	/
CCOC(=O)C1(Cc2ccccc2C(F)(F)F)CCN(C2CCCC2)CC1	-4%	-8	i	-27	-19	-3
C=CCNCCOc1cccc(Br)c1	6%	-1	i	-22	-76*	0
CC(NCCCSc1ccccc1)C(O)c1ccc(O)cc1 (stereo not drawn)	/	-17	i	-14	-62*	-6
CCOc1ccc(-c2cc(C(=O)O)c3cc(C)ccc3n2)c(OCC)c1	/	3	/	/	/	/
COc1cc(C2NC(=O)C(C#N)=C(S)N2c2ccc(C)cc2)ccc1OC(C)C (stereo not drawn)	?	-6	i	-1	-68*	-17
CC1CCN(c2ccc(-c3cccs3)nn2)CC1	-12%	-9	i	2	-5	-57*
CCC(C)Nc1nc(Cl)nc(N(C#N)CN2C(=O)c3ccccc3S2(=O)=O)n1 (stereo not drawn)	-43%	-4	i	-3	-71*	0
CCc1ccc(NC(=S)NCC2CCCN2CC)cc1 (stereo not drawn)	7%	-4	i	-27	-75*	5
CCOc1cc2ccccc2cc1C(=O)O	/	13	/	/	/	/
CSc1ccc(CN2CCC(C)(Oc3ccccc3C)C2)cc1 (stereo not drawn)	/	0	i	-10	?	-2
COc1ccc(C(CNC(=O)c2oc3cc(Br)ccc3c2C)N2CCCCC2)cc1 (stereo not drawn)	11%	-1	i	-14	-86*	-2
CC(OC(=O)c1cc(=O)[nH]c2ccccc12)C(=O)N(C)c1ccccc1 (stereo not drawn)	/	-6	/	/	/	/
COc1ccc2[nH]c3c(c2c1)CCN1C(=O)N([C@@H](C)C(=O)NCc2ccc(C)cc2)C(=O)[C@]31C	5%	-3	i	31*	2	-3
Fc1ccc(-n2nnnc2-c2cnc(-c3cccs3)nc2C(F)(F)F)cc1	-37%	6	i	44*	0	-2
CN(C)S(=O)(=O)c1cccc(NC(=O)c2ccc(OCc3cn4ccccc4n3)cc2)c1	/	0	/	/	/	/
N#Cc1nc(C2CC2)oc1N1CCN(Cc2ccc(Cl)cc2)CC1	/	1	/	/	/	/
CCc1ccc(NC(=S)NC2CCN(Cc3ccccc3)CC2)cc1	-21%	-3	i	-7	-29	0
CC(C)(C)NC(=O)Cc1csc(-c2cccs2)n1	/	6	/	/	/	/
O=C(NCCc1ccccc1)c1ncn[nH]1	21%	-3	i	35*	-21	9
CCOc1ccc(CNc2nc(NCc3ccc(OCC)cc3)n(S(=O)(=O)CC)n2)cc1	/	13	/	/	/	/
CCOC(=O)c1cnc2ccccc2c1N1CCCC(CO)C1 (stereo not drawn)	/	1	/	/	/	/
Cc1ccc(C(C)(C)C)c(OCCOCCN2CCCC2)c1	-28%	-12	i	-30	-54*	3
Cc1ccc(OCCN2CCN(c3nc(NCc4ccco4)c4ccccc4n3)CC2)cc1	-49%	3	i	-26	-78*	-4
Cc1cc2oc(=O)cc(CN3CCN(C(=O)c4ccco4)CC3)c2cc1C(C)C	/	-6	/	/	/	/
